According to PubChem BioAssay (EPA / NIEHS):
Several values for one entry are separate records, joined by “and”; a condition that tells them apart may be missing. Equal entries are not always repeated. The source holds several records for some structures; these can differ, active in one and inactive in another. Activity calls are given as the source filed them. The calls were made as follows: active = hit-call score of the fitted dose curve at least 0.9, where 1 is the maximum; inactive = score below 0.9.

Assays:
[1] = read-out: Interleukin-8 (IL8), CXCL8 (gene 3576); test: BSK_CASM3C_IL8: BioMAP Diversity Plus: CASM3C Assay for Interleukin-8 (IL8) Biomarker Activity (AID 2283042); conditions: primary human coronary artery smooth muscle cells; actives raise or lower the signal;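 also: IL-8 protein level quantified by ELISA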
[2] = read-out: Human Leukocyte Antigen - DR isotype (HLADR), HLA-DRA (gene 3122); test: BSK_CASM3C_HLADR: BioMAP Diversity Plus: CASM3C Assay for Human Leukocyte Antigen - DR isotype (HLADR) Biomarker Activity (AID 2283043); conditions: primary human coronary artery smooth muscle cells; actives raise or lower the signal;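 also: cell-surface HLA-DR protein level quantified by ELISA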
[3] = read-out: Macrophage colony-stimulating factor (MCSF), CSF1 (gene 1435); test: BSK_CASM3C_MCSF: BioMAP Diversity Plus: CASM3C Assay for Macrophage colony-stimulating factor (MCSF) Biomarker Activity (AID 2283044); conditions: primary human coronary artery smooth muscle cells; actives raise or lower the signal;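 also: M-CSF protein amount quantified by ELISA after 24 h exposure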
[4] = read-out: Low-density lipoprotein receptor (LDLR), LDLR (gene 3949); test: BSK_CASM3C_LDLR: BioMAP Diversity Plus: CASM3C Assay for Low-density lipoprotein receptor (LDLR) Biomarker Activity (AID 2283045); conditions: primary human coronary artery smooth muscle cells; actives raise or lower the signal;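 also: LDLR protein level on the cell surface quantified by ELISA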
[5] = read-out: Monocyte Chemoattractant Protein-1 (MCP1), CCL2 (gene 6347); test: BSK_CASM3C_MCP1: BioMAP Diversity Plus: CASM3C Assay for Monocyte Chemoattractant Protein-1 (MCP1) Biomarker Activity (AID 2283046); conditions: primary human coronary artery smooth muscle cells; actives raise or lower the signal;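 also: MCP-1 level quantified by ELISA 24 h after dosing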
[6] = BSK_CASM3C_Proliferation: Cell Proliferation Assessment in the BioMAP Diversity Plus: CASM3C Assay (AID 2283047); conditions: primary human coronary artery smooth muscle cells;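 also: sulforhodamine B total protein stain as relative cell number at 560 nm; sub-confluent cells exposed 48 h before staining; fitted both ways against DMSO so gain or loss of cell number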
[7] = read-out: Monokine induced gamma interferon (MIG), CXCL9 (gene 4283); test: BSK_CASM3C_MIG: BioMAP Diversity Plus: CASM3C Assay for Monokine induced gamma interferon (MIG) Biomarker Activity (AID 2283048); conditions: primary human coronary artery smooth muscle cells; actives raise or lower the signal;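 also: MIG protein level measured by ELISA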
[8] = read-out: serum amyloid A (SAA), SAA1 (gene 6288); test: BSK_CASM3C_SAA: BioMAP Diversity Plus: CASM3C Assay for serum amyloid A (SAA) Biomarker Activity (AID 2283049); conditions: primary human coronary artery smooth muscle cells; actives raise or lower the signal;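 also: SAA protein level quantified by ELISA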
[9] = BSK_CASM3C_SRB: Viability Assessment in the BioMAP Diversity Plus: CASM3C Assay (AID 2283050); conditions: primary human coronary artery smooth muscle cells;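 also: total protein by SRB staining as cytotoxicity measure in parallel cultures; cells exposed to compound for 24 h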
[10] = read-out: Thrombomodulin, THBD (gene 7056); test: BSK_CASM3C_Thrombomodulin: BioMAP Diversity Plus: CASM3C Assay for Thrombomodulin Biomarker Activity (AID 2283051); conditions: primary human coronary artery smooth muscle cells; actives raise or lower the signal;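 also: thrombomodulin protein level measured by ELISA 24 h after dosing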

SMILES	outcome [1]	AC50 [2]	outcome [3]	outcome [4]	outcome [5]	AC50 [6]	outcome [7]	outcome [8]	outcome [9]	outcome [10]	AC50 [1]	AC50 [3]	AC50 [5]	AC50 [7]	AC50 [8]	AC50 [9]	outcome [2]	outcome [6]	AC50 [10]	AC50 [4]
O=C1c2ccccc2C(=O)c2c(O)ccc(O)c21	inactive	4.94 µM (active)	inactive	inactive	inactive	15 µM (active)	inactive	inactive	inactive	inactive										
CC1(C)CCC[C@]2(C)[C@H]3CCO[C@]3(C)CC[C@@H]12	inactive	34.9 µM (active) and 32.9 µM (active)	inactive	inactive		36.3 µM (active) and 36.8 µM (active)				inactive	33 µM (active)	20 µM (active)	33.4 µM (active) and 33.3 µM (active)	30.4 µM (active) and 31.2 µM (active)	34.2 µM (active) and 31.3 µM (active)	34.5 µM (active) and 35.3 µM (active)				
CS(=O)(=O)OCCCCOS(C)(=O)=O	inactive		inactive	inactive	inactive		inactive	inactive	inactive	inactive							inactive	inactive		
CC(=O)c1c(C)c([N+](=O)[O-])c(C(C)(C)C)c([N+](=O)[O-])c1C	inactive		inactive	inactive	inactive		inactive	inactive	inactive	inactive							inactive	inactive		
C1=CC2C3C=CC(C3)C2C1 (stereo not given)	inactive		inactive	inactive	inactive		inactive	inactive	inactive	inactive							inactive	inactive		
O=C1OC[C@H](Cc2cccc(O)c2)[C@H]1Cc1cccc(O)c1	inactive		inactive	inactive	inactive		inactive	inactive	inactive	inactive							inactive	inactive		
CCCCOC(=O)CCCCCCCC(=O)OCCCC	inactive		inactive	inactive	inactive		inactive	inactive	inactive	inactive							inactive	inactive		
O=CN1CCOCC1	inactive		inactive	inactive	inactive		inactive	inactive	inactive	inactive							inactive	inactive		
CC(C)(N=C=O)c1cccc(C(C)(C)N=C=O)c1	inactive		inactive	inactive	inactive		inactive	inactive	inactive	inactive							inactive	inactive		
CN(C)C(=S)SC(=S)N(C)C	inactive	19.9 µM (active)	inactive	inactive	inactive	19.9 µM (active)		inactive	inactive					19.9 µM (active)					4.02 µM (active)	
CCCCCCC(CO)CCCC (stereo not given)	inactive		inactive	inactive	inactive		inactive	inactive	inactive	inactive							inactive	inactive		
COc1ccc(OC)c(N=Nc2c(O)ccc3ccccc23)c1	inactive				inactive	33.6 µM (active)	inactive	inactive		inactive		0.0186 µM (active)				20 µM (active)	inactive			0.119 µM (active)
CC(C=O)Cc1ccc(C(C)(C)C)cc1 (stereo not given)	inactive	28.8 µM (active)		inactive		32.3 µM (active)		inactive		inactive		27.5 µM (active)	30.6 µM (active)	30.7 µM (active)		31.3 µM (active)				
c1ccc(Oc2ccccc2)cc1	inactive		inactive	inactive	inactive		inactive	inactive	inactive	inactive							inactive	inactive		
CSCCC=O	inactive		inactive	inactive	inactive		inactive	inactive	inactive	inactive							inactive	inactive		
CCCCN(CCCC)C(=O)N(CCCC)CCCC		12.5 µM (active)				10.4 µM (active)				inactive	20 µM (active)	17.4 µM (active)	20 µM (active)	20 µM (active)	10.8 µM (active)	13.9 µM (active)				20 µM (active)
C=C(C)C(=O)OCCOCCOCCOCCOC(=O)C(=C)C	inactive	1.44 µM (active)	inactive	inactive	inactive		inactive	inactive	inactive	inactive								inactive		
CC(CN=Cc1ccccc1O)N=Cc1ccccc1O (stereo not given)	inactive		inactive	inactive	inactive	1.64 µM (active)	inactive	inactive	inactive	inactive							inactive	inactive		20 µM (active)
C=CC(C)(O)CCC=C(C)C (stereo not given)	inactive		inactive	inactive	inactive	4.81 µM (active)	inactive	inactive	inactive	inactive							inactive	inactive		
CC=Cc1ccc(OCC)c(O)c1	inactive		inactive	inactive	inactive		inactive	inactive	inactive	inactive							inactive	inactive		
IC(I)I	inactive		inactive	inactive	inactive		inactive	inactive	inactive	inactive							inactive	inactive		
COc1cc(Cl)c(OC)cc1N	inactive		inactive	inactive	inactive		inactive	inactive	inactive	inactive							inactive	inactive		
C=C(C)[C@H]1CC=C(C)C(=O)C1	inactive		inactive	inactive	inactive		inactive	inactive	inactive	inactive							inactive	inactive		

SMILES	outcome [1]	AC50 [2]	outcome [3]	outcome [4]	outcome [5]	AC50 [6]	outcome [7]	outcome [8]	outcome [9]	outcome [10]	AC50 [1]	AC50 [3]	AC50 [5]	AC50 [7]	AC50 [8]	AC50 [9]	outcome [2]	outcome [6]	AC50 [10]	AC50 [4]
COc1ccc(CCN2CCC(Nc3nc4ccccc4n3Cc3ccc(F)cc3)CC2)cc1	inactive		inactive		inactive	8.02 µM (active)	inactive	inactive	inactive	inactive							inactive			1.54 µM (active)
c1ccc2cc(Nc3ccc(Nc4ccc5ccccc5c4)cc3)ccc2c1	inactive		inactive	inactive	inactive		inactive	inactive	inactive	inactive							inactive	inactive		
CN(c1nccc(=O)[nH]1)C1CCN(c2nc3ccccc3n2Cc2ccc(F)cc2)CC1	inactive		inactive	inactive	inactive		inactive	inactive	inactive	inactive							inactive	inactive		
O=C1OC2(c3ccccc31)c1ccc(O)c(Br)c1Oc1c2ccc(O)c1Br	inactive		inactive	inactive	inactive		inactive	inactive	inactive	inactive							inactive	inactive		
C[C@@H]1CCN(C(=O)[C@H](CCCN=C(N)N)NS(=O)(=O)c2cccc3c2NC[C@H](C)C3)[C@@H](C(=O)O)C1	inactive		inactive	inactive	inactive		inactive	inactive	inactive	inactive							inactive	inactive		
Oc1c(Cl)cc(Cl)c(Cl)c1Cc1c(O)c(Cl)cc(Cl)c1Cl	inactive	2.28 µM (active)		inactive		5.37 µM (active)				inactive		8.79 µM (active)	30.7 µM (active)	19.8 µM (active)	3.97 µM (active)	7.17 µM (active)				
CCC(C)c1cc([N+](=O)[O-])cc([N+](=O)[O-])c1OC(=O)OC(C)C (stereo not given)		13.7 µM (active)				29.7 µM (active)					4.74 µM (active)	32.7 µM (active)	32.3 µM (active)	30.7 µM (active)	34.1 µM (active)	25.8 µM (active)			36.8 µM (active)	31.8 µM (active)
CN(C)C(=O)Nc1ccc(Oc2ccc(Cl)cc2)cc1	inactive		inactive	inactive	inactive		inactive	inactive	inactive	inactive							inactive	inactive		
CCOC(=O)C(C#N)=C(c1ccccc1)c1ccccc1	inactive		inactive	inactive	inactive	12.8 µM (active) and 3.97 µM (active)	inactive	inactive	inactive	inactive							inactive		13.7 µM (active)	
C=C(C)C(=O)OCC(CC)(COC(=O)C(=C)C)COC(=O)C(=C)C	inactive		inactive	inactive			inactive	inactive	inactive	inactive			4.8 µM (active)				inactive	inactive		
Clc1cc(Cl)c(-c2c(Cl)c(Cl)cc(Cl)c2Cl)cc1Cl	inactive		inactive	inactive	inactive	0.023 µM (active)	inactive	inactive	inactive	inactive							inactive			
CS(=O)(=O)c1ccc(C2=C(c3ccccc3)C(=O)OC2)cc1	inactive		inactive	inactive	inactive		inactive	inactive	inactive	inactive							inactive	inactive		
Cc1cc(CCC(=O)OCCOCCOCCOC(=O)CCc2cc(C)c(O)c(C(C)(C)C)c2)cc(C(C)(C)C)c1O	inactive		inactive	inactive	inactive		inactive	inactive	inactive	inactive							inactive	inactive		
O=C(Nc1ccc2c(O)c(N=Nc3ccc(N=Nc4ccc(S(=O)(=O)O)cc4)cc3)c(S(=O)(=O)O)cc2c1)c1ccccc1	inactive		inactive	inactive	inactive		inactive	inactive	inactive	inactive							inactive	inactive		
CCCCCCCCCCCCCCCC(=O)OC/C=C(C)/C=C/C=C(C)/C=C/C1=C(C)CCCC1(C)C	inactive		inactive	inactive	inactive		inactive	inactive	inactive	inactive							inactive	inactive		
CC1(C)C2=CCCC(C)(C)[C@]23CC[C@H]1C3	inactive	20 µM (active)				30.7 µM (active)	inactive			inactive		32.7 µM (active)	31.3 µM (active)		20 µM (active)	31.1 µM (active)				34.6 µM (active)
CC(=O)Nc1ccc(C(=O)CCl)cc1		3.78 µM (active)				5.44 µM (active)		inactive		inactive	12.6 µM (active)	8.22 µM (active)	8.38 µM (active)	8.96 µM (active)		12.8 µM (active)				11.6 µM (active)
CCN(CC)C(=O)N(CC)CC	inactive		inactive	inactive	inactive		inactive	inactive	inactive	inactive							inactive	inactive		
C=C(C)C(=O)OCCOCCOCCOC(=O)C(=C)C	inactive	0.0969 µM (active)		inactive	inactive		inactive	inactive	inactive	inactive		0.016 µM (active)						inactive		
CCCCCC(C=O)=Cc1ccccc1	inactive	31 µM (active)		inactive		30.1 µM (active)	inactive	inactive		inactive		31.9 µM (active)	27.5 µM (active)			33.5 µM (active)				
c1ccc(CCc2ccccc2)cc1	inactive	29 µM (active)					inactive			inactive		29.5 µM (active)	33.1 µM (active)		26.4 µM (active)	29.1 µM (active)		inactive		30.6 µM (active)
CC(C)(C)CC(C)(C)c1ccc(OCCOCC[N+](C)(C)Cc2ccccc2)cc1		6.1 µM (active)				7.66 µM (active)					7.3 µM (active)	7.89 µM (active)	8.03 µM (active)	9.51 µM (active)	5 µM (active)	7.54 µM (active)			6.62 µM (active)	8.21 µM (active)
CC(=O)C1(C)CC2=C(CCCC2(C)C)CC1C (stereo not given)	inactive			inactive		13.2 µM (active)				inactive		10.3 µM (active)	20 µM (active)	27.6 µM (active)	11.9 µM (active)	12.4 µM (active)				
